Compound activity (PubChem)
Rows were chosen to be rich in hits. Some 4.7% of all compounds tested hit in one or more screens of this group.
PfHsp90 set2: reduces growth (ATP signal) of yeast expressing P. falciparum Hsp90; 310,000 compounds, 0.32% hits; S. cerevisiae expressing PfHsp90, BacTiter-Glo ATP, 48 h; yeast lacking PDR1 and PDR3 efflux regulators; inhibition, % at 9.4 µM;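 active = every replicate shows inhibition above about 80%, whatever the replicate mean, limit read from the data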
TIM10 inh: growth inhibitors of TIM10 yeast strain; 330,000 compounds, 1.4% hits; S. cerevisiae TIM10 strain growth, BacTiter-Glo luminescence, 24 h; inhibition, % at 10 µM; AID 463195;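 active = inhibition of 40% or more at the single tested concentration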;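 note: wild-type TIM10 isogenic control strain grown at permissive 25 °C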
tim10-1 inh: growth inhibitors of tim10-1 mutant yeast | S. cerevisiae tim10-1 ts strain growth, BacTiter-Glo, 24 h | inhibition, % at 20 µM | 330,000 compounds, 2.2% hits;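 active = inhibition of at least 40%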;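 note: mutant grown at 25 °C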
Calb FLC: C. albicans growth modulation with fluconazole; C. albicans CaCi-2 (fluconazole-resistant clinical isolate) + fluconazole, Alamar Blue growth, 48 h; growth inhibition, % (test concentration not listed); 300,000 compounds, 0.57% hits;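 active = growth inhibition above about 58% in most replicates, limit read from the data, passing the limit was not always enough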;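 note: all wells also contain fluconazole at 8 µg/ml as a sub-toxic cotreatment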
tim23-1 inh: growth inhibitors of tim23-1 mutant yeast; inhibition, % at 20 µM; AID 463212; S. cerevisiae tim23-1 growth, BacTiter-Glo luminescence, 24 h; 330,000 compounds, 1.3% hits;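 active = growth inhibition of the mutant yeast at or above 50%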;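 note: temperature-sensitive mutant grown at 25 °C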
SKKanGAS inh: blocks kanamycin growth of S. pyogenes SKKanGAS strain | BacTiter-Glo, 6 h | inhibition, % at 7.5 µM | 300,000 compounds, 1.3% hits | AID 1662;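 active = mean replicate score, as percent of positive control median, at least 50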;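 note: strain carries kanamycin resistance gene driven by streptokinase promoter and grows in 40 µg/ml kanamycin; loss of luminescence reflects streptokinase promoter inhibition or plain growth inhibition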
tim23-1 conf: tim23-1 yeast growth inhibition, confirmed | 4,400 compounds, 83% hits | inhibition, % at 20 µM | S. cerevisiae tim23-1 growth, BacTiter-Glo luminescence, 24 h | shares compounds with tim23-1 inh | AID 463218;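 active = inhibition above about 39% in either of two replicate wells at 20 µM, limit read from the data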;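 note: temperature-sensitive tim23-1 mutant grown at 25 °C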
A number is an active result; . = inactive; / = no result given.

SMILES	PfHsp90 set2	TIM10 inh	tim10-1 inh	Calb FLC	tim23-1 inh	SKKanGAS inh	tim23-1 conf
O=C(CSCc1cc(=O)n2ccsc2n1)Nc1ccc(F)cc1	.	.	.	.	.	.	/
CCCNC(=S)Nc1cc2oc3ccccc3c2cc1OC	.	.	.	.	52	.	52
CCOC(=O)C1=C(C)N=c2s/c(=C\c3ccncc3)c(=O)n2C1c1ccc2c(c1)OCO2 (stereo not drawn)	/	.	.	.	53	.	49
CN(N=Cc1cccc2cccnc12)c1ccc([N+](=O)[O-])cc1[N+](=O)[O-]	.	/	/	/	/	/	/
Cc1ccc(/C=C2/NC(=O)N(Cc3ccccc3)C2=O)o1	.	.	.	.	68	.	58
COc1ccc(CN2CCN(C(=O)c3cccc4ccccc34)CC2)cc1Br	.	.	.	.	50	.	.
CCCCC(=O)NC(c1ccc(N(C)C)cc1)c1ccc2cccnc2c1O (stereo not drawn)	.	.	.	94	54	.	53
C[C@H](CO)N1C[C@H](C)[C@@H](CN(C)S(C)(=O)=O)Oc2ccc(NC(=O)NC3CCCCC3)cc2C1=O	.	.	.	/	.	/	/
O=C(CCl)N1c2ccccc2SCC1c1ccccc1 (stereo not drawn)	.	.	.	82	54	.	51
Cc1ccnc(NC(=O)c2ccc3c(c2)C(=O)N(CC(C)C)C3=O)c1	.	.	.	.	63.3	.	56.7
OC1CCN(c2cc(-c3ccccc3)nc3cc(-c4ccc(F)cc4)nn23)CC1	.	.	.	.	.	.	/
Oc1ccc(N=Nc2ccccc2)cc1	.	.	.	.	54.9	.	46.8
Cn1cnnc1SCC(=O)NC1CC1	/	.	.	/	.	/	/
CCCCC(=O)NC(c1ccc(Cl)cc1)c1ccc2cccnc2c1O (stereo not drawn)	114	.	.	97	56	70	49
O=C(O)COc1ccc(/C=N/NC(=O)c2cn(-c3ccccc3)nc2-c2ccccc2)cc1	.	.	.	.	.	.	/
CN(C)c1c2ccccc2nc2c(F)c(F)c(F)c(F)c12	.	.	.	.	63.9	.	66.8
Brc1cc(Br)c2nc(-c3cccs3)ccc2c1	.	.	.	.	.	.	/
Cc1cc(C)c(NC(=O)CS(=O)CC(=O)N2CCN(c3cccc(C)c3C)CC2)c(C)c1 (stereo not drawn)	.	.	.	.	90	.	.
COc1ccc(C(=O)NCC(C)C)c(OC)c1	.	.	.	.	72	.	.
CCn1c(-c2ccccc2)csc1=Nc1ccc(O)cc1	.	.	.	.	58	.	39
O=C(NCc1cccnc1)/C(=C\c1ccc(-c2ccc(Br)cc2)o1)S(=O)(=O)c1ccccc1	.	.	.	.	51.5	.	63.3
CC(C(=O)N1CCc2ccccc21)N(C)CC(=O)Nc1cccc(F)c1 (stereo not drawn)	.	.	.	/	.	/	/
COCCNC(=O)c1cc(-c2ccc(-c3ccccc3)cc2)nc2ccccc12	.	.	.	.	.	.	/
C(=N\Nc1nc2ccccc2s1)/c1ccccn1	/	.	.	.	58.2	74.6	61.3
O=C(Nc1ccccc1C(=O)O)c1cc(S(=O)(=O)Nc2ccccc2)ccc1Cl	.	.	.	.	.	.	/
SMILES	PfHsp90 set2	TIM10 inh	tim10-1 inh	Calb FLC	tim23-1 inh	SKKanGAS inh	tim23-1 conf
NS(=O)(=O)c1ccc(NC(=O)COC(=O)Cn2cnc3ccccc3c2=O)cc1	/	.	.	/	.	/	/
Cc1sc(NC(=O)COc2ccccc2)c(C#N)c1-c1ccccc1	.	.	.	.	.	.	/
OCCOc1ccc(CN2CCN(CCCc3ccccc3)C(CCO)C2)cc1 (stereo not drawn)	.	.	.	.	.	.	/
CCCCNC(=O)Nc1nnc(-c2ccc(OCC)cc2)o1	.	.	.	/	.	/	/
O=C(OCc1cccc(F)c1)c1cc2ccccc2cc1O	.	.	.	.	94.1	.	.
COc1ccc(N(C(=O)c2ccco2)C(C(=O)NC2CCCC2)c2ccc(N3CCOCC3)cc2)c(OC)c1 (stereo not drawn)	.	.	.	.	.	.	/
CC(C)(C)C(CN1CCCC1)OC(=O)c1ccccc1 (stereo not drawn)	.	.	.	.	.	.	/
COc1cc(C(=O)NCC(=O)Nc2c(C)cccc2C)ccc1OCC(=O)N1CCOCC1	.	.	.	/	.	/	/
Cn1c(C=O)c(-c2ccc3cc[nH]c3c2)c2ccccc21	.	.	.	/	64	/	55
COc1ccc(CCC(=O)NCC(=O)OCc2ccccc2)cc1	.	.	.	.	.	.	/
CCCC(=O)NC(c1ccc(C)cc1)c1ccc2cccnc2c1O (stereo not drawn)	113	.	.	86	61	72	58
Nc1ccc(C(=O)Nc2nc3ccccc3s2)cc1	.	.	.	.	51	.	44
Cc1ccc(N2C(=O)N(CC(=O)Nc3ccc(F)c(F)c3)C(=O)C2C)cc1 (stereo not drawn)	.	.	.	.	.	.	/
Cc1cc(C)nc(OC(=O)c2ccc(Cl)cc2Cl)n1	/	.	.	.	74.0	.	67.1
CC(=O)Nc1nc(-c2cc([N+](=O)[O-])cs2)cs1	.	.	.	.	.	.	/
O=C(COC(=O)c1ccc(O)cc1O)c1ccc(Cl)cc1	.	.	.	.	63	.	43
Fc1ccc(Oc2nc(-c3ccccn3)nc3ccccc23)cc1	/	.	.	.	50	.	51
Cc1ccc(-c2csc(=S)n2CC(=O)OCC(=O)NC(C)C(C)C)cc1 (stereo not drawn)	.	.	.	.	.	.	/
CC1(C)C(=O)C=CC(=O)C(C)(C)C(=O)C=CC(=O)C(C)(C)C2=CC=C(O2)C(C)(C)C(=O)C=CC1=O	.	/	/	/	/	/	/
COc1ccc(OC)c(/C=C/C(=O)OCC(=O)NCc2ccccc2)c1	.	.	.	/	.	/	/
Cc1ccc(N=N/C(=C\O)C(=O)c2ccncc2)cc1	.	.	.	.	71	.	64
Cc1ccc2nc(NC(=O)COC(=O)c3cccnc3)sc2c1	/	.	.	/	53	/	60
Cn1c(N2CCC(C(N)=O)CC2)nc2c1c(=O)n(Cc1ccc(Cl)cc1)c(=O)n2C	.	.	.	.	.	.	/
CSc1ccccc1NC(=S)Nc1cccc(C(F)(F)F)c1	.	.	.	.	.	.	/
CC1=CC[C@@]23CCCN2C(=O)CCC[C@H]3C1	.	.	.	/	89	/	.
CCCCN(C(=O)c1ccc2c(c1)OCO2)c1c(N)n(CCCC)c(=O)[nH]c1=O	/	.	.	.	52	.	53
